From PubChem BioAssay AID1159580 (chemical genetic matrix, 2015)
Where “and” joins values, the source holds several entries; their conditions need not be identical. Equal entries are not always repeated. Screen size: about 5,500 compounds; about 2,000 (36%) were called active. Not shown: some 18% with an inconclusive outcome. Rule as the data show it: active = normalized growth mostly below about 0.91 (no sharp cut-off); inconclusive = no clear call, values can overlap the other calls; inactive = mostly above about 0.92. This is one part of the list.

Assay: chemical genetic growth profiling, strain panel (AID 1159580);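 also: tested at 20 µM; growth read once vehicle control cultures reached saturation at 30 °C; 1 = growth at the plate median or of vehicle wells; lower values mean less growth of the strain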
Conditions: S. cerevisiae deletion strains, growth OD
[1] = locus YAL013W, strain DEP1, stronger effect = lower value
[2] = locus YBR229C, strain ROT2, stronger effect = lower value
[3] = locus YCL061C, strain MRC1, stronger effect = lower value
[4] = locus YDL101C, strain DUN1, stronger effect = lower value
[5] = locus YDL134C, strain PPH21, stronger effect = lower value
[6] = locus YEL061C, strain CIN8, stronger effect = lower value
[7] = locus YGR078C, strain PAC10, stronger effect = lower value
[8] = locus YHR030C, strain SLT2, stronger effect = lower value
[9] = locus YJR043C, strain POL32, stronger effect = lower value
[10] = locus YKL190W, strain CNB1, stronger effect = lower value
[11] = locus YLR039C, strain RIC1, stronger effect = lower value
[12] = locus YLR262C, strain YPT6, stronger effect = lower value
[13] = locus YMR307W, strain GAS1, stronger effect = lower value
[14] = locus YNL153C, strain GIM3, stronger effect = lower value
[15] = locus YNL322C, strain KRE1, stronger effect = lower value

Measured: normalized growth

Cc1cc2c(cc1C)CSC(C)(c1ccc(F)cc1)SC2
inactive: [1] 0.994 | [2] 0.994 | [3] 0.993 | [4] 0.968 | [5] 0.997 | locus YDR150W, strain NUM1, stronger effect = lower value 0.903 | [6] 1.02 | [7] 0.979 | [8] 0.952 | locus YHR087W, strain rtc3, stronger effect = lower value 1.01 | [9] 0.982 | locus YJR075W, strain HOC1, stronger effect = lower value 0.978 | [10] 0.992 | [11] 0.953 | locus YLR058C, strain SHM2 (second series), stronger effect = lower value 1 | locus YLR085C, strain ARP6, stronger effect = lower value 1.03 | [12] 0.961 | locus YML094W, strain GIM5, stronger effect = lower value 1.01 | locus YMR219W, strain ESC1, stronger effect = lower value 1.01 | locus YMR263W, strain SAP30, stronger effect = lower value 0.947 | [13] 0.737 | [14] 0.986 | locus YNL298W, strain CLA4 (second series), stronger effect = lower value 0.975 | [15] 1 | locus YNR030W, strain Alg12, stronger effect = lower value 0.978 | locus YPL055C, strain LGE1, stronger effect = lower value 1 | locus YPL241C, strain CIN2, stronger effect = lower value 1.01 | locus YPR135W, strain CTF4, stronger effect = lower value 0.946

COc1ccccc1OCC(O)COC(N)=O (stereo unspecified)
inactive: [1] 0.997 | locus YAL021C, strain ccr4, stronger effect = lower value 0.991 | locus YAL026C, strain drs2, stronger effect = lower value 0.99 | locus YAL030W, strain snc1, stronger effect = lower value 0.996 | locus YBL061C, strain skt5, stronger effect = lower value 0.989 | locus YBR009C, strain hhf1, stronger effect = lower value 0.97 | locus YBR021W, strain FUR4, stronger effect = lower value 1.02 | locus YBR023C, strain chs3, stronger effect = lower value 0.966 | locus YBR171W, strain sec66, stronger effect = lower value 0.981 | [2] 1 | locus YBR231C, strain swc5, stronger effect = lower value 0.992 | locus YBR279W, strain paf1, stronger effect = lower value 0.976 | locus YCL011C, strain gbp2, stronger effect = lower value 0.979 | locus YCL016C, strain dcc1, stronger effect = lower value 0.962 | locus YCL029C, strain bik1, stronger effect = lower value 0.997 | [3] 0.973 | locus YCL069W, strain vba3, stronger effect = lower value 0.996 | locus YCR088W, strain abp1, stronger effect = lower value 0.985 | locus YDL005C, strain med2, stronger effect = lower value 0.987 | locus YDL035C, strain GPR1, stronger effect = lower value 1 | locus YDL040C, strain nat1, stronger effect = lower value 0.992 | locus YDL074C, strain BRE1, stronger effect = lower value 0.995 | [4] 0.997 | [5] 1.01 | locus YDL185W, strain tfp1, stronger effect = lower value 0.957 | locus YDL192W, strain arf1, stronger effect = lower value 0.977 | locus YDR001C, strain nth1, stronger effect = lower value 0.991 | locus YDR069C, strain doa4, stronger effect = lower value 0.996 | locus YDR101C, strain arx1, stronger effect = lower value 1.04 | locus YDR137W, strain rgp1, stronger effect = lower value 0.965 | locus YDR159W, strain sac3, stronger effect = lower value 1.01 | locus YDR162C, strain NBP2, stronger effect = lower value 1 | locus YDR195W, strain ref2 1.01 | locus YDR297W, strain sur2, stronger effect = lower value 0.996 | locus YDR318W, strain mcm21, stronger effect = lower value 0.993 | locus YDR334W, strain swr1, stronger effect = lower value 0.978 | locus YDR335W, strain msn5, stronger effect = lower value 0.993 | locus YDR388W, stronger effect = lower value 1 | locus YDR392W, strain spt3, stronger effect = lower value 0.918 | locus YDR502C, strain sam2, stronger effect = lower value 0.997 | locus YEL003W, strain gim4, stronger effect = lower value 1 | locus YEL037C, strain rad23, stronger effect = lower value 0.985 | locus YEL061C, strain CIN8 (second series), stronger effect = lower value 0.984 | [6] 0.98 | locus YER015W, strain faa2, stronger effect = lower value 0.974 | locus YER016W, strain bim1, stronger effect = lower value 1.02 | locus YER110C, stronger effect = lower value 0.983 | locus YER111C, strain swi4, stronger effect = lower value 0.981 | locus YER155C, strain BEM2 (second series), stronger effect = lower value 1 | locus YER155C, strain BEM2, stronger effect = lower value 0.993 | locus YER167W, strain BCK2, stronger effect = lower value 0.99 | locus YFR010W, strain ubp6, stronger effect = lower value 0.987 | locus YGL078C, strain dbp3, stronger effect = lower value 0.984 | locus YGL086W, strain mad1, stronger effect = lower value 1.02 | locus YGL167C, strain pmr1, stronger effect = lower value 0.983 | locus YGL173C, strain kem1, stronger effect = lower value 0.992 | locus YGL227W, strain vid30, stronger effect = lower value 0.988 | locus YGL240W, strain doc1, stronger effect = lower value 1.02 | locus YGL248W, strain PDE1, stronger effect = lower value 0.999 | locus YGL253W, strain hxk2, stronger effect = lower value 0.985 | [7] 1 | locus YGR135W, strain pre9, stronger effect = lower value 0.961 | locus YGR229C, strain SMI1, stronger effect = lower value 1 | locus YGR252W, strain gcn5, stronger effect = lower value 0.988 | locus YHR013C, strain ard1, stronger effect = lower value 0.952 | locus YHR027C, strain rpn1, stronger effect = lower value 1 | [8] 0.996 and 1.06 | locus YHR079C, strain IRE1 (second series), stronger effect = lower value 0.991 | locus YHR079C, strain IRE1, stronger effect = lower value 1.05 | locus YHR094C, strain hxt1, stronger effect = lower value 1 | locus YHR129C, strain ARP1, stronger effect = lower value 1 | locus YHR142W, strain chs7, stronger effect = lower value 0.965 | locus YHR200W, strain rpn10, stronger effect = lower value 0.985 | locus YIL066C, strain RNR3, stronger effect = lower value 1 | locus YIL073C, strain SPO22, stronger effect = lower value 0.94 | locus YIL125W, strain kgd1, stronger effect = lower value 0.999 | locus YIR030C, strain dcg1, stronger effect = lower value 0.985 | locus YJL092W, strain hpr5, stronger effect = lower value 0.984 | locus YJL095W, strain BCK1 (second series), stronger effect = lower value 0.991 | locus YJL095W, strain BCK1, stronger effect = lower value 0.991 and 1.03 | locus YJL115W, strain asf1, stronger effect = lower value 0.975 | locus YJL129C, strain trk1, stronger effect = lower value 0.972 | locus YJL134W, strain LCB3, stronger effect = lower value 0.99 | locus YJL154C, strain vps35, stronger effect = lower value 0.992 | locus YJL164C, strain tpk1, stronger effect = lower value 0.97 | locus YJL166W, strain qcr8, stronger effect = lower value 0.96 | locus YJL168C, strain set2, stronger effect = lower value 1 | locus YJL187C, strain SWE1 (second series), stronger effect = lower value 1 | locus YJL187C, strain SWE1, stronger effect = lower value 0.99 | [9] 1.02 | locus YJR066W, strain TOR1, stronger effect = lower value 0.984 | locus YKL009W, strain mrt4, stronger effect = lower value 0.973 | locus YKL068W, stronger effect = lower value 0.989 | locus YKL085W, strain MDH1 (second series), stronger effect = lower value 0.982 | locus YKL085W, strain MDH1, stronger effect = lower value 0.982 | locus YKL160W, strain elf1, stronger effect = lower value 0.965 | [10] 0.976 | locus YKR001C, strain vps1, stronger effect = lower value 1 | locus YKR026C, strain gcn3, stronger effect = lower value 0.992 | locus YKR091W, strain srl3, stronger effect = lower value 0.981 | locus YLL001W, strain dnm1, stronger effect = lower value 0.968 | locus YLL026W, stronger effect = lower value 0.995 | locus YLL041C, strain sdh2, stronger effect = lower value 0.998 | locus YLR027C, strain aat2, stronger effect = lower value 0.997 | [11] 0.941 | locus YLR058C, strain SHM2, stronger effect = lower value 0.999 | locus YLR102C, strain apc9, stronger effect = lower value 0.991 | locus YLR113W, strain HOG1, stronger effect = lower value 1.02 | locus YLR221C, strain rsa3, stronger effect = lower value 0.965 | locus YLR258W, strain gsy2, stronger effect = lower value 0.974 | locus YLR262C, strain YPT6 (second series), stronger effect = lower value 0.966 | [12] 0.985 | locus YLR268W, strain sec22, stronger effect = lower value 0.99 | locus YLR320W, strain mms22, stronger effect = lower value 0.964 | locus YLR330W, strain CHS5, stronger effect = lower value 0.991 | locus YLR342W, strain FKS1 (second series), stronger effect = lower value 1.01 | locus YLR342W, strain FKS1, stronger effect = lower value 0.981 | locus YLR357W, strain rsc2, stronger effect = lower value 0.963 | locus YLR370C, strain arc18, stronger effect = lower value 0.987 | locus YLR371W, strain rom2, stronger effect = lower value 1 | locus YLR384C, strain iki3, stronger effect = lower value 0.979 | locus YLR418C, strain cdc73, stronger effect = lower value 0.988 | locus YML016C, strain PPZ1, stronger effect = lower value 1 | locus YML032C, strain rad52, stronger effect = lower value 1 | locus YML120C, strain ndi1, stronger effect = lower value 0.958 | locus YML124C, strain tub3, stronger effect = lower value 0.988 | locus YMR058W, strain fet3, stronger effect = lower value 0.991 | locus YMR078C, strain ctf18, stronger effect = lower value 0.986 | locus YMR125W, strain sto1, stronger effect = lower value 0.971 | locus YMR129W, stronger effect = lower value 0.988 | locus YMR205C, strain PFK2, stronger effect = lower value 0.964 | locus YMR223W, strain ubp8, stronger effect = lower value 0.964 | locus YMR231W, strain pep5, stronger effect = lower value 0.983 | [13] 1.02 | locus YNL067W, strain RPL9B, stronger effect = lower value 0.986 | locus YNL071W, strain lat1, stronger effect = lower value 0.982 | locus YNL128W, strain TEP1, stronger effect = lower value 0.977 | [14] 1.01 | locus YNL183C, strain NPR1, stronger effect = lower value 0.976 | locus YNL209W, strain ssb2, stronger effect = lower value 0.984 | locus YNL233W, strain BNI4, stronger effect = lower value 0.995 | locus YNL248C, strain rpa49, stronger effect = lower value 0.985 | locus YNL250W, strain rad50, stronger effect = lower value 0.967 | locus YNL271C, strain bni1, stronger effect = lower value 0.977 | locus YNL298W, strain CLA4, stronger effect = lower value 0.99 | locus YNL307C, strain MCK1, stronger effect = lower value 0.999 | locus YNL322C, strain KRE1 (second series), stronger effect = lower value 0.987 | [15] 0.997 | locus YNR049C, strain mso1, stronger effect = lower value 0.99 | locus YNR052C, strain pop2, stronger effect = lower value 0.992 | locus YOL006C, strain TOP1, stronger effect = lower value 1.01 | locus YOL012C, strain htz1 0.742 | locus YOL147C, strain pex11, stronger effect = lower value 0.987 | locus YOR001W, strain rrp6, stronger effect = lower value 1.01 | locus YOR061W, strain CKA2, stronger effect = lower value 1 | locus YOR069W, strain VPS5, stronger effect = lower value 0.992 | locus YOR070C, strain gyp1, stronger effect = lower value 0.988 | locus YOR080W, strain dia2, stronger effect = lower value 0.987 | locus YOR083W, strain WHI5, stronger effect = lower value 0.954 | locus YOR106W, strain vam3, stronger effect = lower value 0.955 | locus YOR136W, strain idh2, stronger effect = lower value 0.989 | locus YOR144C, strain elg1, stronger effect = lower value 0.997 | locus YOR184W, strain ser1, stronger effect = lower value 0.989 | locus YOR231W, strain MKK1, stronger effect = lower value 1.04 | locus YOR265W, strain rbl2, stronger effect = lower value 0.992 | locus YOR270C, strain vph1, stronger effect = lower value 0.972 | locus YOR290C, strain snf2, stronger effect = lower value 0.886 | locus YOR316C, strain cot1, stronger effect = lower value 0.984 | locus YPL051W, strain arl3, stronger effect = lower value 1.01 | locus YPL078C, strain atp4, stronger effect = lower value 0.97 | locus YPL106C, strain sse1, stronger effect = lower value 0.978 | locus YPL240C, strain hsp82, stronger effect = lower value 0.996 | locus YPL256C, strain CLN2, stronger effect = lower value 1.06 | locus YPR119W, strain clb2, stronger effect = lower value 0.991 | locus YPR141C, strain kar3, stronger effect = lower value 0.966 | locus YPR163C, strain tif3, stronger effect = lower value 0.988 | locus YPR167C, strain met16, stronger effect = lower value 0.995 | strain wtn01, stronger effect = lower value 0.991
